# From PubChem BioAssay (NCI)
# This is part of a sample that, as a whole, favours compounds with a hit. Of some 83,000 tested, about 20% had one in any assay.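 For each line, cells grew in 96-well plates with the test compound present at a single concentration for 48 hours.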 Unmarked numbers belong to inactive results. The source made the active and inactive calls.
# Tested on: OVCAR-8 ovarian
# Assay: NCI-60 one-dose screen, 48 h (100 = growth as untreated, 0 = no growth, -100 = all killed)
# Settings: 10 µM unless noted
# Experimental: Growth inhibition of the OVCAR-8 human tumor cell line is measured as a screen for anti-cancer activity. Cells are grown in 96 well plates and exposed to the test compound for 48 hours. Compounds are tested at a single concentration, which is 10^-5 M for most compounds. The reported endpoint is percent growth (GI% or GIPRCNT), where numbers from 0 - 100% represent growth inhibition, and numbers from -100% - 0 represent cell death. For example, a value of 40 represents 60% growth inhibition. A value of 0 means no net growth occurred over the course of the experiment. A value of -40 indicates 40% of cells at the beginning of the experiment died by the end of the experiment. A value of -100 means all cells are dead at the end of the experiment.
# NCI-60 Human Tumor Cell Lines Screen was performed using the standard one-dose NCI protocol, which is described in more detail at https://dtp.cancer.gov/discovery_development/nci-60/default.htm.
# Compounds with GIPRCNT values below 10 were considered active. Activity score was based on GIPRCNT using the following formula: […]
# Score is 0 for GIPRCNT values of 100 or above, 50 for GIPRCNT values of 0, and 100 for GIPRCNT values of -100.
row,SMILES,growth
1,COc1cc2c(cc1OC)-c1c(oc3c4c(ccc3c1=O)OC(C)(C)C=C4)CO2,67.7%
2,Cc1[nH]c2ccc(F)cc2c1CCNC(=O)C1CCN(C(=O)c2ccc(-c3ccccc3)cc2)CC1,56.3%
3,NC(=S)NNC1CCCCC1,91.2%
4,Cc1cn([C@]2(CF)O[C@H](CO)C2C)c(=O)[nH]c1=O (stereo not given in full),110%
5,CCCC(=O)Oc1ccc(/C(=C(\C)c2ccc(OC)cc2)c2ccc(OCCN3CCCCC3)cc2)cc1,90.4%
6,O=C1COc2ccccc2C(=O)N1CCCCNc1ccccc1,93.9%
7,CCn1cc(/C=C2\Oc3cc(OCC#N)ccc3C2=O)c2cc(OC)ccc21,21%
8,COC(=O)c1oc2c(C(=O)/C=C/c3ccc(OC)cc3)c(OCCN3CCOCC3)ccc2c1C,-37.6% (active)
9,O=S1(=O)N(CCNc2nccc(-c3c(-c4cccc(O)c4)nc4sccn34)n2)CCN1Cc1ccccc1,48.3%
10,CCOC(=O)C1CN(Cc2ccccc2)C(=O)C1=O (stereo not given),107%
11,N#Cc1c(N)nc(Cl)c(C#N)c1C(=O)c1ccccc1,36.8%
12,O=S(c1ccccc1)c1ccc2nnnn2n1 (stereo not given),108%
13,COc1cc2c(/C=C3/C(=O)Nc4ccc(O)cc43)c(Cl)n(Cc3cc(OC)c(OC)c(OC)c3)c2cc1C,22.3%
14,COc1cc(-c2nc3ccccc3s2)ccc1OCc1nc2n(n1)S(=O)(=O)c1ccccc1N2c1ccccc1,103%
15,Clc1ccc2c(NCCNc3nc(Cl)nc4ccccc34)ccnc2c1,-62.5% (active)
16,Cc1cc(Nc2ccc(Cl)c(Cl)c2)nc(N)n1,107%
17,CCCCOc1c(N)cc(Cl)cc1C(=O)OCCN(CC)CC,90.8%
18,Cc1nssc1=S,97.9%
19,Nn1c(SCC(=O)Nc2cc(Cl)c(Cl)cc2Cl)nnc1-c1cc(F)c(Cl)cc1Cl,97.5%
20,Cc1cc2c(cc1C)N(C(=O)CCl)CCN2C(=O)CCl,-4.44% (active)

row,SMILES,growth
1,COc1cc(CN(c2ccc(Cl)cc2)C2OC(=O)c3ccccc32)cc(OC)c1OC (stereo not given),74.8%
2,CN(C)CCCOc1c(Br)cc(/C=C/C(=O)N(C)CCc2cc(Br)c(OCCCN(C)C)c(Br)c2)cc1Br,30.7%
3,CCCOC(=O)c1ccc([N+](=O)[O-])o1,109%
4,Cc1[nH]n(C(=O)c2ccncc2)c(=O)c1N=Nc1ccc(S(=O)(=O)Nc2ccncn2)cc1,104%
5,O=C(Nc1cccc([N+](=O)[O-])c1)c1ccc2ccccc2c1O,80%
6,CCc1c(C)c2cc3nc(NCc4ccccc4)oc3c(C)c2oc1=O,62.5%
7,CNCCCOc1c(Br)cc(CCNC(=O)/C(Cc2ccc(OC)c(Br)c2)=N/O)cc1Br,73.2%
8,C#C[C@@]1(O)[C@@H](CO)O[C@@H](n2cc(C(F)(F)F)c3c(N)ncnc32)[C@@H]1O,2.43% (active)
9,COc1ccc(-n2c(-c3ccc(NC(=O)CCCl)cc3)nnc2-c2cc(OC)c(OC)c(OC)c2)cc1,49.2%
10,CC(=O)c1cc2c(c(O)c1C)C(=O)C(=O)c1c(O)cccc1-2,-60.6% (active)
11,C=C1C(=O)O[C@H]2[C@H]1CC/C(C(=O)Nc1ccc(OC)c(C(N)=O)c1O)=C\CC[C@@]1(C)O[C@@H]21,68.2%
12,CN1CCN(Cn2nc(-c3cc(Cl)cc(Cl)c3Cl)n(/N=C/c3ccc(Cl)cc3)c2=S)CC1,93.5%
13,COc1ccccc1S(=O)(=O)Nc1ccc2c3c(cc(-c4cnn(C5CC5)c4)nc13)C(=O)N2C,70.1%
14,COc1cc2ncnc(Oc3ccc(NC(=O)Nc4ccc(CN5CCOCC5)c(C(F)(F)F)c4)c4ccccc34)c2cc1OC,18.9%
15,Cc1ccc(-c2cc(-c3nnc(SCC(=O)c4ccccc4)o3)c3ccccc3n2)cc1,100%
16,COc1cc(/C=C/C(=O)c2ccc(Oc3ncnc4ccccc34)cc2)cc(OC)c1OC,74.9%
17,COc1cc(-c2nc(N)n(CC(=O)Nc3ccc(/C(C)=N\O)cc3)n2)cc(OC)c1OC,74.3%
18,O=C(Nc1ccc(-n2ccc3c(NC(=O)c4ccccc4)nccc32)cc1)c1ccc(Cl)c(C(F)(F)F)c1,23%
19,Nc1ncnc2c1c(-c1ccc(Oc3ccccc3)cc1)nn2C[C@@H]1SSC[C@H]1O,33.3%
20,CC(C)(C)OC(=O)NCc1cccc(N=C=S)c1,64.4%
